Screen size: about 1,100 compounds; about 350 (32%) were called active. No rule for the calls is given here. Only a sample is shown. Results with a measured potency or affinity are listed apart.

The test in a line: CEM21 lymphoblast cell cytotoxicity, dose response, cytotoxicity control for viral fusion inhibitor project, CellTiter-Glo luminescence, cherry-picked (AID 652042). To be noted: CEM21 cells viability, CellTiter-Glo ATP luminescence, 24 h; series mostly up to 35 µM. A general note: In ATP-based viability assays light output follows the ATP content of the culture.
On to `CC[C@@]12C(=O)N(c3ccc(OC)cc3)C(=O)N1[C@H](c1ccc(Cl)cc1)[C@@H]1C(=O)N(C3CCCCC3)C(=O)[C@@H]12`, for which the activity change, negative = cytotoxicity entry was “inactive”.
Then `Cn1c(-c2ccc(Cl)cc2)ccc(C#N)c1=O`, with “inactive”.
Then `O=S(=O)(NC1CC1)c1ccc(S(=O)(=O)N2CCCc3ccccc32)cc1`, with “inactive”; and `Cc1ccc(OCCCCNC(C)c2ccccc2)c(C)c1` (centres undefined), with 1.82% [at 8 µM] (inactive); and `CC(C)OP(=O)(Nc1cccc2ccccc12)OC(C)C`, with “inactive”.
In the case of `O=C(c1ccccc1F)N1CCN(Cc2cccc(Cl)c2)CC1`, the activity change, negative = cytotoxicity result was “inactive”.
In the case of `COc1ccccc1CN(C)C(=O)CN1CCN(C(=O)c2cccs2)CC1`, the activity change, negative = cytotoxicity entry is “inactive”.
For the molecule `O=C(CCCC(=O)N(c1ccc2c(c1)OCCO2)C(C(=O)NC1CCCCC1)c1ccc(F)cc1)Nc1ccccn1` (centres undefined), the activity change, negative = cytotoxicity result was “inactive”.
With `Nc1ccn([C@@H]2O[C@H](C(=O)NCc3ccc4c(c3)OCO4)[C@@H](O)[C@H]2O)c(=O)n1`, the activity change, negative = cytotoxicity result was “inactive”.
The result for `Nc1ccn(C2OC(COC(=O)C34CC5CC(CC(C5)C3)C4)C(O)C2O)c(=O)n1` (centres undefined) reads “inactive”; that for `C[C@@]12CC(=O)NC1N(C(=O)c1cccc(C(F)(F)F)c1)C(c1ccccc1O)C2` (some centres undefined), “inactive”; that for `COc1ccc(NS(=O)(=O)c2cccc(C(=O)NNC(=O)CNC(=O)c3ccc(C)cc3)c2)cc1`, “inactive”.
As for `COc1ccc(CC(=O)Nc2cccc(S(=O)(=O)N3CCCCCC3)c2)cc1OC`, the activity change, negative = cytotoxicity entry is “inactive”.
Then `CC1CCCC(C)N1CCCNC(=O)c1nn(C)c2c1CSc1ccccc1-2` (centres undefined), with “inactive”; and `Cc1cc(N2CCN(c3nc4ccccc4s3)CC2)n2ncnc2n1`, with “inactive”; and `Cc1cccc(C)c1NC(=O)CCCSc1nnc(-c2ccc(Cl)cc2)n1-c1ccccc1`, with “inactive”.
For `O=C(NCc1ccco1)c1ccc(Cn2c(=O)c3ccccc3n(Cc3cccc(Cl)c3)c2=O)cc1`, the activity change, negative = cytotoxicity result was “inactive”.
As for `Cc1cc(C(=O)N2CCC(C(=O)O)CC2)c(C(F)(F)F)o1`, the activity change, negative = cytotoxicity entry was “inactive”.
Then `COc1ccc(-c2cn[nH]c2N)c(OC)c1`, with “inactive”; and `CCN(C1CCCCC1)S(=O)(=O)c1ccc(S(=O)(=O)N(CC(=O)Nc2ccccc2)C2CC2)cc1`, with “inactive”; and `Cc1cc(Nc2cccc(C(F)(F)F)c2)cc(=O)n1-c1cccc(C(F)(F)F)c1`, with “inactive”.
The result for `O=C(Nc1cccc(C(F)(F)F)c1)c1ccc(Cn2cc(Br)cn2)o1` reads “inactive”; that for `O=C(Nc1ccc(Cl)cc1)Nc1cccc(C(=O)O)c1`, “inactive”.
Regarding `CCN(C[C@H]1N[C@@](CC)(C(=O)OC)[C@H]2C(=O)N(Cc3ccccc3)C(=O)[C@@H]12)S(=O)(=O)c1ccc(C(F)(F)F)cc1`, the activity change, negative = cytotoxicity entry is “inactive”.
Then `CCCCS(=O)(=O)N1CCN(C(=O)C(=O)c2cccc(C(F)(F)F)c2)CC1`, with “inactive”; and `CCN(CC)S(=O)(=O)c1cccc(S(=O)(=O)c2cccc(S(=O)(=O)N(CC)CC)c2)c1`, with “inactive”; and `O=C(NC1CCCCC1)C(c1ccc(Cl)cc1)N(C(=O)c1cnccn1)c1ccc2c(c1)OCO2` (centres undefined), with “inactive”.
As to `COc1ccc(N2CCn3c2nc2c3c(=O)n(CCCc3ccccc3)c(=O)n2C)c(OC)c1`, the activity change, negative = cytotoxicity entry is “inactive”.
Then `CCN1C(=O)[C@H]2[C@@H](c3ccc(C(F)(F)F)cc3)N[C@]3(CCCN(Cc4ccccc4)C3=O)[C@H]2C1=O`, with “inactive”; and `CCC(C(=O)c1ccccc1)N(C(=O)c1ccccc1Cl)N1C(=O)C2C3C=CC(C3)C2C1=O` (centres undefined), with “inactive”; and `CC[C@@]1(C(=O)OC)N[C@H](CN(C)S(=O)(=O)c2ccc(-c3ccccc3)cc2)[C@@H]2C(=O)N(Cc3ccccc3)C(=O)[C@@H]21`, with “inactive”.
With `O=C(Cc1ccc(Cl)cc1Cl)Nc1ccncc1`, the activity change, negative = cytotoxicity result is “inactive”.
The result for `CCN(C[C@H]1N[C@@](CC)(C(=O)OC)[C@H]2C(=O)N(Cc3ccccc3)C(=O)[C@@H]12)C(=O)Nc1ccc(Cl)cc1` reads “inactive”; that for `CCN(CC)C(=O)c1ncn2c1C(=O)NC[C@@H]2C`, “inactive”; that for `CCc1ccc2[nH]c(=O)c(C(c3nnnn3Cc3ccc(OC)cc3)N3CCOCC3)cc2c1` (centres undefined), “inactive”.
For the molecule `CCc1nnc(NC(=O)[C@@H](NC(=O)c2cccc(S(=O)(=O)N(CC)CC)c2)C(C)C)s1`, the activity change, negative = cytotoxicity entry was “inactive”.
The result for `Cc1ccc(C(=O)Nc2cccc(C(=O)O)c2)cc1` reads “inactive”; that for `COc1ccc(C2N(S(=O)(=O)c3ccc(C)cc3)CCN2S(=O)(=O)c2ccc(C)cc2)cc1`, “inactive”.
Then `Cc1ccccc1S(=O)(=O)N1C[C@H]2[C@H]3C(=O)N(C4CCCCC4)C(=O)[C@H]3CC(=O)[C@H]2[C@@H]1c1ccc(Cl)cc1`, with “inactive”; and `O=C(NCc1cccnc1)c1c[nH]c2cc3c(cc2c1=O)OCCO3`, with “inactive”; and `CC[C@@]1(C(=O)OC)N[C@H](CN(C)C(=O)c2ccc(C(C)(C)C)cc2)[C@@H]2C(=O)N(Cc3ccccc3)C(=O)[C@@H]21`, with “inactive”.
Consider `N#Cc1ccc(CSc2nnc(COc3ccccc3)n2-c2ccccc2)cc1`, for which the activity change, negative = cytotoxicity result is “inactive”.
Regarding `Cc1cc(C(=O)CN2C(=O)c3ccccc3S2(=O)=O)c(C)n1C(C)C`, the activity change, negative = cytotoxicity entry is “inactive”.
The result for `O=C(Nc1ccc(S(=O)(=O)N2CCN(Cc3ccccc3)CC2)cc1)c1cnccn1` reads “inactive”; that for `O=C(Nc1nc(-c2ccc3c(c2)OCO3)cs1)c1ccncc1`, “inactive”.
Then `Cc1ccc2c(CN3CCN(S(=O)(=O)c4ccc5c(c4)OCCO5)CC3)cc(=O)oc2c1C`, with “inactive”; and `Cc1ccc(N2C(=O)CC(c3ccsc3)C3=C2CC(C)(C)CC3=O)cc1` (centres undefined), with “inactive”; and `CCN(CC)c1ncnc2ccc(Br)cc12`, with “inactive”.
On to `O=C(N/N=C/c1sc(N2CCOCC2)nc1-c1ccccc1)c1cccc(S(=O)(=O)N2CCOCC2)c1`, for which the activity change, negative = cytotoxicity result is “inactive”.
Regarding `O=S(=O)(Nc1nc2ccccc2nc1Nc1cccc(S(=O)(=O)N2CCCCC2)c1)c1ccccc1`, the activity change, negative = cytotoxicity entry is “inactive”.
As to `CC(=O)OC1c2ccccc2C(=O)N1c1ccccc1C` (centres undefined), the activity change, negative = cytotoxicity entry is “inactive”.
The result for `O=C1COc2ccc(-c3csc(=Nc4ccc(OC(F)F)cc4)n3CC3CCCO3)cc2N1` (centres undefined) reads “inactive”; that for `CC1(C(=O)NCc2cccc3ccccc23)CCN1Cc1ccc(-c2ccccc2)o1` (centres undefined), “inactive”; that for `COc1ccc(NC(=O)C2(C)CCN2Cc2ccccc2OC(F)F)cc1OC` (centres undefined), “inactive”.
The result for `CC(=O)C1=C(C)N(Cc2ccc(Cl)cc2)C(=S)NC1c1cccc(Br)c1` (centres undefined) reads “inactive”; that for `C[C@H](CO)N1C[C@H](C)[C@@H](CN(C)C(=O)NC2CCCCC2)Oc2c(cccc2N(C)C)C1=O`, “inactive”; that for `CCCC#Cc1ccc2c(c1)O[C@@H](CN(C)S(=O)(=O)c1cccc(F)c1)[C@@H](C)CN([C@H](C)CO)S2(=O)=O`, “inactive”.
Turning to `C[C@H](CO)N1C[C@H](C)[C@H](CN(C)S(=O)(=O)c2cccs2)Oc2ccc(NC(=O)C3CCCCC3)cc2CC1=O`, the activity change, negative = cytotoxicity entry is “inactive”.
Then `CCCC#Cc1ccc2c(c1)O[C@@H](CN(C)S(=O)(=O)c1cccc(F)c1)[C@@H](C)CN([C@@H](C)CO)S2(=O)=O`, with “inactive”.
Then `O=c1c2ccccc2nnn1CSc1nnc(COc2ccc(Cl)cc2)n1Cc1ccco1`, with 5.32% [at 8 µM] (inactive); and `CC(NC(=O)c1ccccc1NC(=O)CN1CCc2ccccc2C1)c1ccccc1` (centres undefined), with “inactive”.
For `O=C(O)C[C@@H]1C=C[C@@H](NC(=O)Nc2ccccc2)[C@H](CO)O1`, the activity change, negative = cytotoxicity result is “inactive”.
Then `C[C@@H]1CN([C@@H](C)CO)C(=O)c2cccc(NS(=O)(=O)c3cccs3)c2O[C@@H]1CN(C)Cc1ccc(C(F)(F)F)cc1`, with “inactive”.
For `O=C(O)C[C@@H]1C=C[C@H](NC(=O)Nc2ccccc2)[C@H](CO)O1`, the activity change, negative = cytotoxicity entry is “inactive”.
Regarding `C[C@H]1Cn2cnc(C(=O)N3CCN(c4ccccc4)CC3)c2C(=O)N1`, the activity change, negative = cytotoxicity entry is “inactive”.
The result for `O=C(Nc1nc(COc2ccccc2)cs1)C12CC3CC(CC(C3)C1)C2` reads “inactive”; that for `C=C1CCN([C@@H](Cc2ccccc2)C(=O)Nc2ccc(OC)cc2)S(=O)(=O)c2ccccc21`, “inactive”.
Then `COc1ccccc1NC(=O)N[C@@H]1CC[C@H](CC(=O)N[C@H](C)c2ccccc2)O[C@@H]1CO`, with “inactive”.
The result for `CN1CCN(c2ccccc2NC(=O)C(Cc2ccccc2)n2cccc2)CC1` (centres undefined) reads “inactive”; that for `CC(=O)c1ccc(S(=O)(=O)N2CCN(c3nc4c(C)c(C)ccc4cc3C#N)CC2)cc1`, “inactive”; that for `OCC[C@@H]1C[C@@H](O)[C@H](O)[C@]2(OCc3ccccc32)O1`, “inactive”.
Regarding `COc1ccc(NC(=O)Nc2ccc3c(c2)C(=O)N([C@H](C)CO)C[C@H](C)[C@H](CN(C)Cc2ccncc2)OCCCC[C@H](C)O3)cc1`, the activity change, negative = cytotoxicity result is “inactive”.
The result for `COc1ccccc1S(=O)(=O)Nc1ccc2c(c1)C(=O)N(C)C[C@@H](OC)[C@@H](C)CN[C@@H](C)CO2` reads “inactive”; that for `Cc1ccc2c(c1)[C@H]1[C@H](CO2)[C@H](c2ccccc2)[C@]2(C)C(=O)N(CC3CCCO3)CC(=O)N12` (some centres undefined), “inactive”.
Then `CCOC(=O)C(C)Oc1cccc2c(=O)n(CC(=O)NCCc3ccc(OC)c(OC)c3)ccc12` (centres undefined), with “inactive”.
Then `COc1ccc(Cl)cc1NC(=O)CN(C)C(=O)CCCc1c[nH]c2ccccc12`, with “inactive”.
Turning to `CC(C)CN(C(=O)C(c1ccccc1)c1ccccc1)c1c(N)n(CC(C)C)c(=O)[nH]c1=O`, the activity change, negative = cytotoxicity result is “inactive”.
Then `O=C(Nc1ccc(Cl)cc1)C1CCCN(C2=NS(=O)(=O)c3ccccc32)C1` (centres undefined), with “inactive”; and `CCS(=O)(=O)Nc1ccc2c(c1)C(=O)N(C)C[C@H](OC)[C@@H](C)CN(C(=O)C1CCC1)[C@H](C)CO2`, with “inactive”.
Then `CCc1ccc(-c2cn3nc(C)c(C)nc3n2)cc1`, with “inactive”; and `COC(=O)[C@@]1(C)[C@H]2C(=O)N(Cc3ccccc3)C(=O)[C@H]2[C@H]2CN=C(SCC3CC3)N21`, with “inactive”; and `COc1ccc(NC(=O)Nc2ccc3c(c2)C(=O)N([C@H](C)CO)C[C@H](C)[C@H](CN(C)S(=O)(=O)c2ccc(OC)cc2)O3)cc1`, with “inactive”.
The result for `C[C@@H]1CN([C@@H](C)CO)S(=O)(=O)c2ccc(-c3cccc(F)c3)cc2O[C@@H]1CN(C)S(=O)(=O)c1ccc(F)cc1` reads “inactive”.
On to `COc1ccc(S(=O)(=O)Nc2ccc3c(c2)CC(=O)N([C@@H](C)CO)C[C@H](C)[C@H](CN(C)S(=O)(=O)c2ccc(F)cc2)O3)cc1`, for which the activity change, negative = cytotoxicity result is “inactive”.

These data come from PubChem BioAssay AID652042 (Broad Institute, 2013).
